# From PubChem BioAssay AID1117359 (Southern Research Institute, 2015)
# Out of some 1,500 compounds screened, about 460 (31%) were called active. Not all results are given here. Potency and affinity values are given separately. Unmarked numbers belong to inactive results.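 Rule for the calls: active = viability at or below 80% at any tested concentration, marking the compound as toxic; inactive = the rest.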
# Experiment: viability loss in THP-1 monocytes – THP-1 cells, cytotoxicity control for Vif-APOBEC3G degradation inhibitor project, dose response (AID 1117359)
# Conditions: THP-1 viability, CellTiter-Glo luminescence, 72 h; series mostly up to 40 µM; viability: at the top concentration
row,Structure (SMILES),viability [%]
1,O=[N+]([O-])c1cc2oc3c(c2c(C=NCc2ccncc2)c1O)CCCC3,110
2,COc1cc2c3c(c1OC)C1(C=CC(=O)C=C1)CC3N(C(=O)CCC(=O)O)CC2 (stereo unspecified),103
3,Oc1ccc(-c2cn3c(n2)SCC3)cc1O,97.9
4,COc1ccc(OC)c(N/C(C)=C/C(=O)c2ccc(C)o2)c1,89.8
5,O=C(CCCCl)Nc1nc(-c2ccc3c(c2)OCCO3)cs1,98.4
6,COc1ccc(O)c(N)c1,99.5
7,CCCCCC#CCC#CCC#CCC#CCCCC(=O)O,83
8,CC(=O)Nc1cccc(-c2cc(-c3c(Cl)cccc3Cl)no2)c1,95.7
9,COc1ccc(NC(=O)/C=C/c2ccc(S(=O)(=O)N3CCOCC3)cc2)cc1,97.8
10,Cc1cc(-c2n[nH]c(=S)n2/N=C/C=C/c2ccco2)n[nH]1,108
11,COc1ccc(C)cc1NC(=O)COC(=O)CCC(=O)c1cccs1,106
12,N#Cc1ccccc1CN1C(=O)S/C(=C/c2cccn2-c2ccc(C(=O)O)cc2)C1=O,109
13,O=C(NCC(c1ccco1)N1CCCC1)c1cccc(S(=O)(=O)N2CCCCC2)c1 (stereo unspecified),89.7
14,COc1cc(C(C2C(=O)CC(C)(C)CC2=O)C2C(=O)CC(C)(C)CC2=O)cc(OC)c1OC,96
15,COCCNC(=O)Nc1ccc2nc(-c3ccco3)c(-c3ccco3)nc2c1,114
16,O=C(NC1CC1)c1cc(-c2ccco2)nc2ccccc12,87.3
17,CC(C)CN(C(=O)CN1CCN(S(=O)(=O)c2ccccc2)CC1)c1c(N)n(CC(C)C)c(=O)[nH]c1=O,118
18,COC(=O)[C@@]1(Cc2ccc(OC)cc2)[C@H]2c3cc(C(=O)N(C)C)n(C[C@H](O)CO)c3C[C@H]2CN1C(=O)c1ccccc1,83.2
19,O=C(Nc1nnc(C2CC2)s1)c1ccc(S(=O)(=O)c2ccccc2)cc1,94.8
20,Cc1nc(C)c(C(=O)Nc2nc3c(C)cccc3s2)o1,92.6
21,S=c1[nH]nc(COc2ccc(Cl)cc2)o1,103
22,CCCCCCNS(=O)(=O)c1ccccc1Br,87
23,Clc1ncnc2scc(-c3ccccc3)c12,84.7
24,Nc1ccc(S(=O)(=O)c2cc(O)c3ccccc3c2O)cc1,89.9

row,Structure (SMILES),viability [%]
1,CCOC(=O)/C(C#N)=C/c1c(OCC)n(CC)c2ccccc12,91.8
2,COc1ccc(CCN2C(=O)CC(Nc3ccc(N4CCOCC4)cc3)C2=O)cc1OC (stereo unspecified),96.4
3,O=C1CCC(CCC(=O)N2CCCC(C(=O)c3ccc4c5c(cccc35)CC4)C2)=NN1 (stereo unspecified),81.3
4,Nc1cc(N)c(OCC(F)(F)F)cc1OCC(F)(F)F,98.8
5,CC(=O)c1ccc2c(c1)C1C=CCC1C(c1ccncc1)N2 (stereo unspecified),86.5
6,Cc1cccc(Cc2nnc(CCC(=O)N(C)C3CCOC3)o2)c1 (stereo unspecified),95.4
7,CCCCn1c(N)c(N(CCC(C)C)C(=O)C2=NN(c3cc(C)ccc3C)C(=O)CC2)c(=O)[nH]c1=O,89.7
8,COc1ccccc1NS(=O)(=O)c1cccs1,92.4
9,CNc1ccc(Br)cc(C(=O)/C=C/c2cc(OC)ccc2OC)c1=O,82.2
10,CN(C)S(=O)(=O)c1cccc(NC(=S)N/N=C/c2ccc(O)c(O)c2O)c1,92.7
11,Cc1ccc(C=C2C(Cl)=C(Cl)C(Cl)=C2Cl)cc1,91
12,COC(=O)COc1ccc(S(=O)(=O)Nc2ccc(C(N)=O)cc2)cc1C,97.2
13,O=C1CSC(c2cccnc2)N1Cc1cccnc1 (stereo unspecified),109
14,Cc1cc(C)c(C(=O)/C=C/c2ccco2)c(=O)[nH]1,88.5
15,N#CC(C#N)=Cc1cccn1-c1ccc(C(=O)O)cc1,101
16,CCOC(=O)CN(C(=O)CSc1nnc(COc2ccc(OC)cc2)n1CC)c1ccccc1,87.8
17,O=C(O)CCCNc1cc(N2CCC3(CC2)OCCO3)c2noc3c2c1C(=O)c1ccccc1-3,89.7
18,Cc1ccc(NC(=O)CSc2nc(CSc3ccc(C)cc3)cc(=O)[nH]2)cc1,103
19,COc1ccc(N(CC(=O)NCCC2=CCCCC2)S(=O)(=O)c2ccccc2)cc1,83.4
20,COc1cc([N+](=O)[O-])c(N2CCOCC2)c([N+](=O)[O-])c1OC,87
21,CC(C)C1Nc2ccc(C(=O)O)cc2C2C=CCC21 (stereo unspecified),87.3
22,O=C1NN(c2ccc(Cl)cc2)C(=O)/C1=C\c1ccc(-c2cccc(C(=O)O)c2)o1,97.9
23,Fc1cc(F)cc(NC(=S)NCCCN2CCOCC2)c1,106
24,CC(C)OP(=O)(OC(C)C)C(O)c1ccc(N(C)C)cc1 (stereo unspecified),111

row,Structure (SMILES),viability [%]
1,Cc1ccc(Oc2ccc(/C=N/O)cn2)cc1,89.2
2,CCOC(=O)C(C#N)(Cc1ccc2ccccc2n1)Cc1ccc2ccccc2n1,83.9
3,O=C(CCl)N1N=C(c2ccco2)CC1c1ccco1 (stereo unspecified),108
4,Cc1cccc(NC(=O)CNC(=O)c2cccc(-n3cccc3)c2)c1C,95.8
5,C/C(N)=C(/C#N)C(=O)CSc1nnc(Nc2c(C)cccc2C)s1,92.9
6,O=C(O)CCCCC1SCC2NC(=O)NC21 (stereo unspecified),118
7,CN(C(=O)CSc1ncnc2sccc12)C1CCCCC1,93.3
8,O=C1/C(=C/C=C/c2ccco2)SC(=S)N1c1ccc(O)cc1,83.6
9,O=C(O)CC(C(=O)O)N1C(=O)/C(=C/C=C/c2ccco2)SC1=S (stereo unspecified),97.4
10,CC(C)(C)C1CCC(OC(=O)C[N+]2(C)CCCCC2)CC1 (stereo unspecified),82.8
11,CCOc1ccccc1C(=S)NC1CCCCC1,101
12,Cc1nn(CC(=O)NC2CC2)c(C)c1S(=O)(=O)N(C)C,102
13,CC(C)(C)c1cc(N/C=C\c2nnnn2-c2ccc(Br)cc2)no1,102
14,CC1CCN(Cc2c(O)ccc3c2O/C(=C\c2ccco2)C3=O)CC1,85.3
15,CCCSC1=N/C(=C\c2ccc([N+](=O)[O-])o2)C(=O)S1,98.9
16,O=C1OC(c2ccc(F)cc2)=C/C1=C\c1ccc([N+](=O)[O-])o1,88
17,CCOc1ccc(NC(=O)C2CCCN(S(=O)(=O)c3c(C)n[nH]c3C)C2)cc1 (stereo unspecified),102
18,Cc1ccc(C)c(/C(O)=C2/C(=O)C(=O)N(CCN3CCOCC3)C2c2ccco2)c1 (stereo unspecified),99.1
19,CNc1ccc(Br)cc(C(=O)/C=C/c2ccc(OC)cc2OC)c1=O,98.3
20,CC(=O)c1c(C)[nH]c(C(=O)OCC(=O)C(C)(C)C)c1C,92.6
21,COC(=O)c1sccc1NC(=O)CC1C(=O)NCCN1C(=O)Nc1ccccc1 (stereo unspecified),101
22,COc1ccc(NC(=O)O/N=C/c2ccccc2Cl)cc1,102
23,N#C/C(=C/c1ccc(Br)o1)C(N)=S,85.2
